Assay outcomes deposited in PubChem by several laboratories.
Most compounds without a hit are left out; they make up all but 0.5% or so of the library.
E coli growth-1 = E. coli growth inhibition, primary screen, OD600 | Escherichia coli growth, 23 h; stronger effect = lower value | OD600 absorbance (test concentration not listed) | 0.21% of 330,000 active;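 active = OD600 absorbance below the run mean of sample wells minus 3.6 SD, in any replicate, cut at about 0.56 in these data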
AddAB inh = growth inhibition of E. coli expressing H. pylori AddAB, primary screen, AddAB inhibitor project, absorbance; 0.29% of 330,000 active; AID 435030, 2010; inhibition, % at 11.9 µM; in the data active = inhibition above about 12%;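 note: 0% = vehicle wells of infected cells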
phage Ecoli inh = growth loss of phage-infected E. coli, primary screen, RecBCD inhibitor project, absorbance, with phage, HTS. inhibition, % at 11.9 µM. 0.26% of 360,000 active. AID 651602, 2012; in the data active = inhibition above about 11%
E coli growth-2 = E. coli V3065 growth inhibition, primary screen, counter-screen for AddAB inhibitor project, absorbance, OD600. 0.27% of 330,000 active. 18 h. inhibition, % at 11.9 µM. AID 449728, 2010;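 active = inhibition above the campaign's mean inhibition across all tested compounds plus 3 SD, cut at about 9.9% in these data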;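 note: uninfected addAB+ strain grown without phage in ampicillin broth; 0% = DMSO wells and 100% = ciprofloxacin 0.95 µg/ml wells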
Tat export inh = E. coli Tat export inhibitors, primary screen, MC4100, TorA-mCherry reporter, fluorescence, single point. AID 488895, 2010. 0.036% of 340,000 active. inhibition, % at 10 µM;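 active = mean replicate inhibition at least 50% and at least half of replicates individually reaching 50%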;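 note: exported cargo escapes ClpAP degradation while cytoplasmic cargo is degraded and loses fluorescence; 0% = median of neutral control wells and 100% = median of NaSCN control wells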
RecBCD conf = growth loss of phage-infected RecBCD+ E. coli, confirmation, RecBCD inhibitor project, absorbance, E. coli V66, T4 gene 2 phage; AID 651982, 2013; 45% of 890 active; inhibition, % at 11.9 µM; E. coli V66 + T4 2- phage, growth OD; shares compounds with phage Ecoli inh;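 active = mean inhibition over triplicates exceeding the hit threshold derived in the original primary screen, cut at about 11% in these data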
Ecoli viability = E. coli viability inhibition, counter-screen for RecBCD inhibitor project, absorbance, high throughput; shares compounds with phage Ecoli inh; absorbance (OD) growth; inhibition, % at 11.9 µM; 29% of 890 active; in the data active = inhibition above about 20%;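 note: E. coli strain V66 grown with compound alone and no phage infection; 0% = bacteria with DMSO vehicle only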
AddAB phage OD = growth loss of phage-infected AddAB-carrying E. coli, confirmation, counter-screen for RecBCD inhibitor project, absorbance, E. coli V3065, T4 phage; shares compounds with phage Ecoli inh; E. coli expressing H. pylori AddAB + T4 phage, OD growth; gene 2 mutant T4, recBCD-deleted host; 45% of 890 active; inhibition, % at 11.9 µM; AID 651984, 2013;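 active = mean inhibition above the solvent-only control wells' mean plus 3 SD, cut at about 22% in these data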;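 note: higher means less bacterial growth from phage killing when AddAB is blocked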
An asterisk follows results filed as active; · = not tested or not shown.

SMILES	E coli growth-1	AddAB inh	phage Ecoli inh	E coli growth-2	Tat export inh	RecBCD conf	Ecoli viability	AddAB phage OD
COc1cccc(-c2cnc(C(O)c3cc(Cl)cc(Cl)c3)[nH]2)c1 (stereo not drawn)	·	·	12*	·	·	11*	14	19
CCCS(=O)(=O)NC(=O)C1(C)CCN(C(=O)COCc2ccccc2)C1 (stereo not drawn)	·	·	3	·	·	·	·	·
Cc1ccc2ccc(C(Nc3ccccc3)c3ccccc3)c(O)c2n1 (stereo not drawn)	·	·	12*	·	·	3	5	12
COCCCN1C(=O)C(=O)/C(=C(/O)c2ccc(S(=O)(=O)N3CCOCC3)cc2)C1c1ccc(C)cc1 (stereo not drawn)	0.7	2	-1	-2	2	·	·	·
CC1Cc2ccccc2N1C(=O)CCn1c(=O)oc2ccccc21 (stereo not drawn)	0.66	-1	99*	0	10	-7	-7	-2
COc1ccc(C=NNC(=O)CCSc2nc3ccccc3s2)cc1	0.71	·	·	·	·	·	·	·
COc1ccc(NC(=O)c2ccc(NC(=O)CN3CCN(c4ccccc4OC)CC3)cc2)cc1	·	·	2	·	·	·	·	·
O=[N+]([O-])c1ccc(N2CCN(Cc3ccccc3)CC2)c2c1no[n+]2[O-]	·	·	12*	·	·	8	10	42*
O=C(NCc1ccco1)C1CCN(S(=O)(=O)c2ccccc2C(F)(F)F)CC1	0.69	-2	1	-1	3	·	·	·
COC(=O)c1c(NC(=O)Cc2cccs2)sc2c1CCC(C)C2 (stereo not drawn)	0.7	3	0	-1	7	·	·	·
Nc1nc(=O)n(C2CCC(CO)O2)cc1F (stereo not drawn)	·	·	11*	·	·	10	5	31*
CC(=NNc1nc2ccccc2o1)c1cc2ccccc2cn1	·	·	12*	·	7	11	12	18
S=C(Nc1ccc(Br)cc1)NC1CCCCC1	0.67	8	12*	6	0	3	5	5
O=C1c2cc(Cl)ccc2-c2c(O)cc(Cl)cc21	0.57	·	13*	·	2	10	12	6
O=c1[nH]cnc2c1ncn2C1OC(CO)C(O)C1O (stereo not drawn)	0.67	·	3	·	0	·	·	·
Cc1cc(=O)[nH]c(N=N/C(=N/Nc2ccc(O)cc2)c2ccccc2)n1	·	6	21*	8	-1	19*	17	79*
NC(Cc1ccc(C(F)(F)F)cc1)c1csc(Nc2cc(NCc3ccco3)ncn2)n1 (stereo not drawn)	·	·	3	·	·	·	·	·
CCN1CCN(C(=O)C2=CC(c3ccc(C)cc3)=NS(=O)(=O)N2C)CC1	0.75	0	12*	0	6	-3	-2	-3
CCNC(=S)NNC(=O)c1ccccn1	0.58	4	-1	0	-19	·	·	·
COc1cc(C=NO)nc(-c2ccccn2)c1	·	·	39*	·	-22	32*	41*	33*
O=Cc1cccnc1SCc1ccccc1	0.7	1	99*	-1	-1	-6	-6	0
O=c1c2cc([N+](=O)[O-])ccc2sn1-c1ccccc1	·	·	4	·	·	·	·	·
S=C(NCc1ccccn1)NN=Cc1ccccn1	·	·	18*	·	0	14*	16	16
N#Cc1c2ccc([N+](=O)[O-])cc2[n+]([O-])n1-c1ccccc1	·	37*	17*	38*	0	16*	18	51*
O=C(Nc1cc([N+](=O)[O-])c2[nH]c(=O)c3ccccc3c2c1)C(F)(F)F	·	·	14*	·	6	12*	15	96*
Nc1nc(=S)c2[nH]c(=S)[nH]c2[nH]1	0.67	·	4	·	7	·	·	·
COc1cc2c(cc1OC)C(c1ccc(Br)cc1)CC(=O)N2 (stereo not drawn)	0.66	·	0	·	-1	·	·	·
